# Source: PubChem (National Center for Advancing Translational Sciences (NCATS))
# Shown are actives, neighbours in structure and some others; about 7.3% of the full set was active somewhere.
# Vaccinia mCherry: inhibitors of vaccinia virus infection (mCherry reporter signal) | Vaccinia virus mCherry reporter infection, fluorescence | Potency, µM (titrated, usually from 36.5 µM), without a hit: at the top dose activity change, negative = inhibition, hits mostly inhibitors | actives 0.63% (n = 310,000) | AID 720579; calls by dose curve; tested in A549 cells; further: potency means the concentration at half of the fitted maximal effect; nearly all actives have a fitted effect of over 35% in size
# HCV inhibitor: HCV inhibition | AID 651820 | Potency, µM (top dose mostly 41.8 µM), for the others: at the highest dose activity change, negative = inhibition, usual class: inhibitors | actives 3.4% (n = 340,000) | Huh7.5.1 HCVcc-Cre infection, luciferase reporter, 44 h; active means well fitted inhibition curve with a large enough effect; inconclusive means small, poorly fitted or top-dose-only effect, or another doubt; inactive means no such curve, though single readings can be large or run the other way; further: potency means the concentration at half of the fitted maximal effect
#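 Whole-lifecycle infectious HCVcc-Cre system; cells 1,000/well, compound then virus (~0.5 moi) added 4 h after plating, 44 h culture. Luciferase read 15 sec following 15 min substrate incubation, room temp.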
# HCMV antiviral: human cytomegalovirus inhibition. HFF cells, HCMV-luciferase reporter, 72 h; stronger effect = lower value. activity change, negative = inhibition, % at 57.5 µM. actives 4.5% (n = 410,000); in the data active means activity change below about -60%; inconclusive means no clear call, values can overlap the other calls; inactive means above about -39%
#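 Inhibition of viral replication was scored as loss of reporter luminescence in HFFs infected with HCMV-luciferase (MOI 1 PFU/cell) for 72 h; compounds tested at 2 doses, normalized to buffer and Salinomycin controls.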
# Vaccinia Venus: vaccinia inhibition (Venus reporter) | Vaccinia virus Venus reporter expression, fluorescence | Potency, µM (top dose mostly 36.5 µM), inactives show at the top dose activity change, negative = inhibition, actives largely listed as inhibitors | actives 0.46% (n = 330,000) | AID 720580; calls by dose curve; tested in A549 cells; further: potency means the concentration at half of the fitted maximal effect; nearly all actives have a fitted effect of over 30% in size
# FMDV antiviral: blocks foot and mouth disease virus; FMDV antiviral cell-based qHTS; Potency, µM (doses to about 57.9 µM), for the others: at the highest dose activity change, negative = inhibition, actives largely listed as inhibitors; actives 1.2% (n = 410,000); AID 1159524; calls by dose curve; tested in HEK293T cells; further: read-out not given here; potency means the concentration at half of the fitted maximal effect; nearly all actives have a fitted effect of over 45% in size
# Numbers without * were called inactive; i = inactive; ? = inconclusive; . = no result given; [ ] = remark or other dose. On the % scale 0 is the no-effect control and ±100 the full control effect.
SMILES,Vaccinia mCherry,HCV inhibitor,HCMV antiviral,Vaccinia Venus,FMDV antiviral
CCc1ccc(S(=O)(=O)NCc2csc(-c3ccccc3)n2)s1,.,-14%,20,-26%,5%
Cc1ccc(NC(=O)C2CC(=O)N(Cc3ccccc3)C2)cc1S(=O)(=O)N1CCCCCC1 (stereo not drawn),?,8.9µM*,-77*,?,?
O=C(O)CCCCCNS(=O)(=O)c1cccc2c1C(=O)c1ccccc1C2=O,4.5µM*,-16%,-9,5µM*,-7%
c1ccc(Cc2nnc(N3CCCCC3)c3ccccc23)cc1,-19%,-5%,-5,-13%,-12%
COc1ccc(C(=O)NNC(=S)NC(=O)c2cccnc2)cc1,1%,3%,-89*,-8%,8%
O=C(CNC1=NCCS1)c1c[nH]c2ccccc12,-9%,.,.,-15%,.
COC1=CC(=O)C(O)=C/C1=C\C=C\c1ccccc1,-5%,.,.,2%,40µM*
CCOC(=O)C1CCN(Cc2ccc(O)c3ncccc23)CC1,.,10µM*,?,.,-26%
CCOc1ccc2[nH]c(=O)c(CN(CCO)C3(c4nnnn4C4CCCCC4)CCCCC3)cc2c1,-10%,11%,-61*,-10%,?
O=C(c1ccccc1F)N1c2nc(-c3ccco3)nn2C2(CCCCC2)[C@@H]2CCCC[C@@H]21,11%,.,-31,-1%,?
COc1ccc(CN2C[C@@H](CO)O[C@@H](n3cnc4c(N(C)C)ncnc43)C2)cc1,15%,.,-22,-5%,-2%
Cc1cc(C)c[n+](C(C)C(=O)c2ccc(-c3ccccc3)cc2)c1 (stereo not drawn),?,-10%,-99*,-26%,?
Cc1cc(N2CCCCC2)n2nc(C)c(-c3ccccc3)c2n1,.,1.6µM*,-15,-28%,?
CCCN(N=Nc1cccc([N+](=O)[O-])c1)c1cccc([N+](=O)[O-])c1,-14%,1.1µM*,34,-11%,.
N#Cc1c(-c2ccccc2)cc(-c2ccccc2)nc1SCC(O)CS(=O)(=O)Cc1ccccc1 (stereo not drawn),-17%,.,-10,-10%,-6%
C=CCOc1ccc(C(=O)/C=C2/C(=O)Nc3ccccc32)cc1,-18%,-20%,-69*,-22%,16%
Cc1ccc(-c2nnc(Cc3ccc(Cl)cc3)o2)cc1,-14%,-20%,34,-11%,56%
Cc1oc(-c2ccc(Cl)cc2)nc1Cn1c(=O)cc(-c2ccccc2)c2c(C)nn(C)c21,0%,.,-6,-5%,7%
CCc1cccc(NC(=O)c2cc3c(=O)[nH]c4ccccc4c3n2C)c1,-17%,.,-66*,-21%,?
O=c1[nH]c(CN2CCN(c3ccc([N+](=O)[O-])cc3)CC2)nc2ccsc12,.,?,13,?,32µM*
CCN(C(=O)CCN1C(=O)/C(=C/c2ccccc2)SC1=S)C1CCS(=O)(=O)C1 (stereo not drawn),?,?,-113*,?,-27%
COc1cccc(OCc2cc(C(=O)NCc3cnc4ccccn34)no2)c1,.,8.9µM*,?,.,?
O=C(c1ccccc1)c1sc(N2CCCCCC2)nc1-c1ccccc1,.,?,-15,?,?
COc1ccc(/C=N/NC(=O)c2ccc(NC(=O)c3ccccc3Br)cc2)cc1,i,?,-91*,-12%,-9%
Cc1sc2ncn(CC(=O)NCCCC(=O)Nc3ccc(C(C)C)cc3)c(=O)c2c1C,-13%,-13%,-76*,-5%,-5%
SMILES,Vaccinia mCherry,HCV inhibitor,HCMV antiviral,Vaccinia Venus,FMDV antiviral
COC(=O)[C@@H]1[C@@H](C(=O)OC)C2(c3ccccc3-c3ccccc32)N(c2ccc(Cl)cc2)N1C#N,?,1.8µM*,-82*,?,3.5µM*
CCCn1c(CN(Cc2ccccc2)Cc2ccccc2)nc2c1c(=O)n(C)c(=O)n2C,-28%,7.9µM*,.,-12%,25µM*
CCCc1c(NC(=O)Nc2ccc(F)cc2)cnn1-c1ccc(Cl)cc1,-15%,15%,-81*,?,?
COc1ccc(CCNc2ccc(C(CC(N)=O)NC(=O)Cc3cccc4ccccc34)cc2[N+](=O)[O-])cc1 (stereo not drawn),?,21%,-2,13µM*,?
C=C1CC[C@@H]2[C@](C)(CO)[C@H](O)CC[C@@]2(C)[C@@H]1C/C=C1/C(=O)OCC1O (stereo partly drawn),-20%,1%,-77*,-25%,?
COc1cc(C=C2CN(C)C(=O)C2=O)ccc1O,i,.,-2,0%,-8%
COc1cccc(/C=N/n2c(N)c(S(=O)(=O)c3cccs3)c3nc4ccccc4nc32)c1,.,-17%,-62*,.,19%
C=CCn1c(SCC(=O)NCCO)nc2sc(C)c(C)c2c1=O,-13%,-4%,-30,-12%,3.5µM*
CC(C)c1c(C(=O)NCC2(N3CCCCC3)CCCC2)cnn1-c1nccc(-c2ccco2)n1,-15%,.,.,-11%,1%
COc1ccc(C(=O)C=CNNC(=O)c2ccc(Cl)cc2)cc1,?,11µM*,14,-11%,-9%
CN(Cc1ccccc1)Cc1c(O)ccc2c(=O)c(-c3ccccc3)c(C(F)(F)F)oc12,-14%,.,3,-11%,15%
CCOc1ccccc1N1CCN(CC(=O)Nc2ccnn2C2CCCC2)CC1,.,13µM*,-14,.,?
Cc1ccc(CS(=O)(=O)Cc2ccc(C(=O)NCCCN3CC(C)CC(C)C3)o2)cc1 (stereo not drawn),.,-12%,-30,.,8%
Cc1ccc(NC(=O)c2ccc(S(=O)(=O)N3CCC(C)CC3)cc2)nc1,?,-29%,-64*,-21%,-15%
CCCCCn1cc2c(c1-c1ccc(Cl)cc1)c(=O)n(C)c(=O)n2C,-21%,.,0,-20%,0%
Nc1nonc1-n1nnc(C(=O)N/N=C/c2ccc(O)cc2)c1CN1CCCCCC1,i,11%,-61*,-15%,-14%
CCC(=NCc1ccco1)c1c(O)n(C)c(=O)n(C)c1=O,.,-21%,-9,.,-4%
CCCCCC(=O)Nc1cc(S(=O)(=O)N2CCCCC2)ccc1N1CCCCC1,-11%,?,-18,-11%,-10%
Cc1cc(NC(=O)Cc2ccccc2)c2ccccc2n1,.,?,-86*,.,?
O=C1CN(C(=O)N[C@@H](Cc2ccccc2)C(=O)N[C@H](Cc2ccccc2)C(=O)O)c2ccccc2N1,-3%,0.56µM*,4,-6%,-13%
CC(=O)N1CCN(C(=O)c2cc(S(=O)(=O)N(C)Cc3ccccc3)ccc2Cl)CC1,-12%,11%,-5,-6%,-11%
Cc1cccc2sc(N(CCN(C)C)C(=O)C3CCN(S(=O)(=O)c4cccs4)CC3)nc12,-7%,?,-5,-19%,?
CCOc1ccc(CNC(=O)Cn2nc(C)c3sc4ccccc4c3c2=O)cc1,-16%,.,18,-3%,-4%
O=C(CSc1nc2c([nH]c3ccccc32)c(=O)n1-c1ccc(F)cc1)NCC1CCCO1 (stereo not drawn),-9%,.,-17,-11%,-6%
NS(=O)(=O)c1ccc(CNC(=O)/C=C/c2ccccc2)cc1,-4%,22%,11,6%,-12%
CCCCCCN1C[C@H](O)[C@@H](n2cc(COC(=O)c3ccccc3)nn2)C[C@@H]1c1ccc(C)cc1,-15%,.,13,-17%,-24%
COc1ccc(Cn2nnnc2CN(Cc2cc3cccc(C)c3[nH]c2=O)C2CCCC2)cc1,-10%,?,-38,-12%,.
